# Test results reported in publication PMC5700166.
# Residue numbers refer to the chain shown, from its start.
# Experiments:
# Assay in all cases: protein-binding microarray (PBM); PBM: ~300 nM protein, 6 mM HEPES pH 7.8, 80 mM KCl, 0.5 mM EDTA, 0.5 mM EGTA, 6% glycerol, 35 ng/ul poly-dIdC, 1% milk, 1 h, room temperature; Ap Aiptasia and Nv Nematostella (sea anemones) / Co Capsaspora / Aq Amphimedon (sponge) / Dm Drosophila / Hu human; RHD is the Rel homology domain; high values mean tight binding
# Conditions in all cases: dsDNA, one strand shown
# GST-Ap-NF-kB RHD = molecular target: T1, GST-Ap-NF-kB RHD (Exaiptasia pallida (Aiptasia), UniProt A0A913YAJ5 2-422)
# T1 sequence: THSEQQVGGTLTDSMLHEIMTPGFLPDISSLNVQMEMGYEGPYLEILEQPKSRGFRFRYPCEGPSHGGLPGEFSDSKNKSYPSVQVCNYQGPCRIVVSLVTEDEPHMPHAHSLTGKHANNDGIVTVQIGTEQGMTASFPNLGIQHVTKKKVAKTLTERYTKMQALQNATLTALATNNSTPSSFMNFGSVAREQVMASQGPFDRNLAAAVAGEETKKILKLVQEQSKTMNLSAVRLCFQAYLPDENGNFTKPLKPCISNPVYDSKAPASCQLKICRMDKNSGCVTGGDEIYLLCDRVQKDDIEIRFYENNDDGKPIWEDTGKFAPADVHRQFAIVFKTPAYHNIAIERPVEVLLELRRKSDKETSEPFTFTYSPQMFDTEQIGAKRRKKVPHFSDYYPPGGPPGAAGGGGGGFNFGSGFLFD
# [1] = molecular target: T2, GST-Nv-NF-kB (Cys allele) (Nematostella vectensis, UniProt E5G601 2-411)
# T2 sequence: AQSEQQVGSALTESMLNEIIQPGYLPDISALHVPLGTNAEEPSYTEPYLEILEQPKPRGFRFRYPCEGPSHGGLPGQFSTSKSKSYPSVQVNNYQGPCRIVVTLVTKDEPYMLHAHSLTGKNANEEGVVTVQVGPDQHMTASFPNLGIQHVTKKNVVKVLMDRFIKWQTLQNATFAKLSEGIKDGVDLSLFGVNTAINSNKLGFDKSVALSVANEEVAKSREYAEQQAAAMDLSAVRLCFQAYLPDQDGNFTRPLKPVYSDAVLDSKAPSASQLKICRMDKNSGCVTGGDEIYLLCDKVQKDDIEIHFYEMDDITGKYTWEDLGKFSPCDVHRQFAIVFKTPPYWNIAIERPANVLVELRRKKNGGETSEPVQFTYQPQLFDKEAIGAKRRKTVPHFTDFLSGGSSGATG
# [2] = molecular target: T3, GST-Nv-NF-kB (Ser allele) (Nematostella vectensis, UniProt A7UNT2 2-411)
# T3 sequence: T2 sequence with Q21R, C66S, S207N, E215Q, V217A, E225K, A268E, D399E
# GST-Co-NF-kB = molecular target: T4, GST-Co-NF-kB (Capsaspora owczarzaki, UniProt F1ARL5 200-546)
# T4 sequence: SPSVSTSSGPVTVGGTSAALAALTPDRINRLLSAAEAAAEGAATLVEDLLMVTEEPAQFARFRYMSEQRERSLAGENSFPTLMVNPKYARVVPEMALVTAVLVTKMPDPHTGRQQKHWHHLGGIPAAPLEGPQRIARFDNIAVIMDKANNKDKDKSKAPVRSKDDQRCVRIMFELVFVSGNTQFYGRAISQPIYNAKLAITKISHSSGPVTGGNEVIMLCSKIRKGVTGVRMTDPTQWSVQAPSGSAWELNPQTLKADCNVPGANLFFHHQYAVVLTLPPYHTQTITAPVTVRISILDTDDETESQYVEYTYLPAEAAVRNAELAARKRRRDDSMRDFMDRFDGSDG
# GST-Dm-Relish = molecular target: T5, GST-Dm-Relish (Drosophila melanogaster, UniProt Q94527 99-473)
# T5 sequence: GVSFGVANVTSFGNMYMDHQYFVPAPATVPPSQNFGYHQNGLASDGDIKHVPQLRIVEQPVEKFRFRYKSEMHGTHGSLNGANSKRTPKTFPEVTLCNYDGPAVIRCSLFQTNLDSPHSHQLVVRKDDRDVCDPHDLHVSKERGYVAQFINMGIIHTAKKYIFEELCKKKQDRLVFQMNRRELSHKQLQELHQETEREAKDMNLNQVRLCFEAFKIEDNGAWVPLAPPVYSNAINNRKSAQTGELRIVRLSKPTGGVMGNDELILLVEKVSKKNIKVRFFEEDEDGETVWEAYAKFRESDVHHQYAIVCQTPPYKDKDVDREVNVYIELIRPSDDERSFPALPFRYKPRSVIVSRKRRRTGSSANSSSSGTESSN
# GST-Aq-NF-kB = molecular target: T6, GST-Aq-NF-kB (Amphimedon queenslandica, UniProt A9Y5G7 2-389)
# T6 sequence: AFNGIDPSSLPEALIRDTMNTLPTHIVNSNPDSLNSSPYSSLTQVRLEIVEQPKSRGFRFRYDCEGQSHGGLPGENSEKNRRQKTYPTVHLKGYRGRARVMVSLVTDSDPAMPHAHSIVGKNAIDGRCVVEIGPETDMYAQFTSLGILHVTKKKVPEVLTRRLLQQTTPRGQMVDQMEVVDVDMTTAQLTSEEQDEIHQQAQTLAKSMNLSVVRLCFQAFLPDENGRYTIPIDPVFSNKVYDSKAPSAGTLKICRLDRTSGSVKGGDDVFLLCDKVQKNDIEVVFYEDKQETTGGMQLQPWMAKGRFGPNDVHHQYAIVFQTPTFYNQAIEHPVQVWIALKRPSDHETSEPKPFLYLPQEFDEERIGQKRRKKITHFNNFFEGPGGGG
# GST-Hu-p50 = GST-Hu-p50 (Homo sapiens, UniProt P19838 7-356)
# Chain of GST-Hu-p50 (P19838 7-356): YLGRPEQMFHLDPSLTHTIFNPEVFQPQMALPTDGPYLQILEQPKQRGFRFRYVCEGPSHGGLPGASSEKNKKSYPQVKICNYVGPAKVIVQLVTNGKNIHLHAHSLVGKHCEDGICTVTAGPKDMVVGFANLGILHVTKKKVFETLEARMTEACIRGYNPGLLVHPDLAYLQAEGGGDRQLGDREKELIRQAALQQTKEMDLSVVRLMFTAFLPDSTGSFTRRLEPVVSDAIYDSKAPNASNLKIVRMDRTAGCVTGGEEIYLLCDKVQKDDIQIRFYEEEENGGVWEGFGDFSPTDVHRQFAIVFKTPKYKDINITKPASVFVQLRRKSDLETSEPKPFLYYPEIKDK
Sequence,binding signal (GST-Ap-NF-kB RHD) [z-score],binding signal [1] [z-score],binding signal [2] [z-score],binding signal (GST-Co-NF-kB) [z-score],binding signal (GST-Dm-Relish) [z-score],binding signal (GST-Aq-NF-kB) [z-score],binding signal (GST-Hu-p50) [z-score]
CCGATTAACATCAGAAATCCCCCTGATGTTAATCGGGTCTTGATTCGCTTGACGCTGCTG,11.2,10.5,10.8,6.78,9.63,8.32,7.68
CCGATTAACATCACGGGATTTGGTGATGTTAATCGGGTCTTGATTCGCTTGACGCTGCTG,1.89,1.93,1.12,1.17,1.79,1.61,2.36
CCGATTAACATCAGGGGACGTACTGATGTTAATCGGGTCTTGATTCGCTTGACGCTGCTG,4.18,3.48,3.58,2.33,6.95,4.39,3.75
CCGATTAACATCAGGGGGCGGGATGATGTTAATCGGGTCTTGATTCGCTTGACGCTGCTG,3.64,4,3.53,2.28,3.49,4.03,4.21
CCGATTAACATCAAGAATTCCCCTGATGTTAATCGGGTCTTGATTCGCTTGACGCTGCTG,9.76,11.7,12.3,7.33,8.81,8.32,7.54
CCGATTAACATCAGAGCTTCCCCTGATGTTAATCGGGTCTTGATTCGCTTGACGCTGCTG,4.5,5.06,5.75,4.37,3.56,4.57,4.17
CCGATTAACATCACGGGTATTCCTGATGTTAATCGGGTCTTGATTCGCTTGACGCTGCTG,4.85,5.05,3.76,1.3,6.78,5.48,3.53
CCGATTAACATCAGAAAAGCCCCTGATGTTAATCGGGTCTTGATTCGCTTGACGCTGCTG,7.38,9.78,7.32,1.37,8.04,7.96,6.71
CCGATTAACATCAGATAATTCCCTGATGTTAATCGGGTCTTGATTCGCTTGACGCTGCTG,5.7,7.58,6.02,4.01,3.74,7.02,4.73
CCGATTAACATCAAAAGTACCCCTGATGTTAATCGGGTCTTGATTCGCTTGACGCTGCTG,4.78,4.21,6.09,5.19,7.17,4.81,4.42
CCGATTAACATCATATTTCCCCATGATGTTAATCGGGTCTTGATTCGCTTGACGCTGCTG,5.95,7.45,10.1,8.62,2.89,5.08,6.08
CCGATTAACATCAGGGGATGAATTGATGTTAATCGGGTCTTGATTCGCTTGACGCTGCTG,3.07,4.37,5.12,4.99,2.75,3.44,3.88
CCGATTAACATCACATAATCCCCTGATGTTAATCGGGTCTTGATTCGCTTGACGCTGCTG,7.93,9.03,9.99,3.86,6.27,6.55,6.8
CCGATTAACATCAATTTTCCCCGTGATGTTAATCGGGTCTTGATTCGCTTGACGCTGCTG,6.99,8.12,10.2,11,4.87,6.2,5.95
CCGATTAACATCAAAATTCCCCGTGATGTTAATCGGGTCTTGATTCGCTTGACGCTGCTG,9.41,11.3,11.6,10.6,8.96,8.42,7.28
CCGATTAACATCACTCATCCCCGTGATGTTAATCGGGTCTTGATTCGCTTGACGCTGCTG,1.85,3.17,3.8,2.78,2.33,2.51,2.23
CCGATTAACATCACGGGAAAACCTGATGTTAATCGGGTCTTGATTCGCTTGACGCTGCTG,4.2,4.49,5.49,5.1,4.62,5.78,3.46
CCGATTAACATCAAAAGGGAATTTGATGTTAATCGGGTCTTGATTCGCTTGACGCTGCTG,3.2,6.76,7.17,1.41,4.25,4.96,5.13
CCGATTAACATCACGTTTCCCCCTGATGTTAATCGGGTCTTGATTCGCTTGACGCTGCTG,6.91,6.46,9.03,9.58,2.71,5.17,6.64
